# Data: PubChem BioAssay AID493166 (National Center for Advancing Translational Sciences (NCATS), 2011)
# Unmarked numbers belong to inactive results. Calls of active or inactive are those of the source. The call rests on the fitted dose curve; in most records, active means well fitted curve in the direction sought with a large enough effect; inactive means no such curve, though single readings can be large or run the other way.
# Assay: Retest of LOPAC molecules that induce DNA re-replication in MCF 10A normal breast cells.
# Conditions: MCF 10A DNA re-replication, Hoechst nuclear intensity, 48 h; series mostly up to 45.1 µM; activity change, positive = re-replication: at the top concentration
# Text: NIH Molecular Libraries Probe Production Network [MLPCN] NIH Chemical Genomics Center [NCGC] MLPCN Grant: Fast Track K99 CA136555 Assay Provider: Melvin DePamphilis, NICHD, NIH Assay Overview Eukaryotic cells normally restrict genome duplication to once per cell division. When this process is aberrant, DNA re-replication occurs when cells reinitiate DNA replication before the first round of replication is complete. DNA re-replication induces the DNA damage response, arrests cell proliferation, and triggers apoptosis. The cell cycle components cyclin A, Cdt-1, Cdc6 and geminin are critical regulators of this process and their misregulation results in DNA re-replication in normal and cancer cells. To identify compounds that induce re-replication in normal cells, an image-based assay was used to measure DNA content of nuclei, as detected by the fluorescent DNA binding dye, Hoechst. Cell nuclei were imaged by a fluorescence scanning plate imager and compounds that induce DNA re-replication were identified by the increase of nuclei with elevated fluorescence intensity.
# Assay Protocol Summary For screening, 250 cells in 5 uL/well were dispensed into black clear 1536-well plates (Aurora) using a solenoid-based dispenser. Following transfer of 23 nL compound or DMSO vehicle by a pin tool, the plates were incubated 48 hr at 37 C and 5% CO2. After addition of 1 uL/well Hoescht stain, the plates were incubated 40 min at 37 C, 5% CO2 and total intensity of fluorescent objects (nuclei) were enumerated by an Acumen Explorer Ex3 (TTP LabTech) fluorescence scanning plate imager (405 nm excitation, 500-530 nm emission). Keywords: NIH Roadmap, MLPCN, MLI, MLSMR, qHTS, NCGC, DNA replication, cancer
SMILES,"activity change, positive = re-replication [%]",Potency
CCCCCCN(CCCCCC)C(=O)Cc1c(-c2ccc(F)cc2)[nH]c2ccccc12,29.6,
O=c1cc(-c2ccccc2)[nH]c2nc(Cl)ccc12,,5.34 µM (active)
C[C@@H](Oc1ccc(Oc2cnc3ccc(Cl)cc3n2)cc1)C(=O)O,-68.4,
COc1cc2c(cc1O)CC[C@@H]1[C@@H]2CC[C@]2(C)[C@@H](O)CC[C@@H]12,,4.76 µM (active)
CC(=O)O[C@H]1C(=O)[C@@]2(C)C([C@H](OC(=O)c3ccccc3)[C@]3(O)C[C@H](OC(=O)[C@H](O)[C@@H](NC(=O)c4ccccc4)c4ccccc4)C(C)=C1C3(C)C)[C@]1(OC(C)=O)CO[C@@H]1C[C@@H]2O (stereo not given in full),,0.0534 µM (active)
